Source: PubChem BioAssay
JMJD2A Tudor = blocks the human JMJD2A Tudor domain. Potency, µM (highest dose often 114 µM), without a hit: at the top dose activity change, negative = inhibition, actives largely listed as inhibitors. hit rate 4.4% among 390,000. AlphaScreen JMJD2A-Tudor / H3K4me3 peptide binding. AID 504339. O75164; note: % is set by controls: 0 for no effect and ±100 for the full control effect; nearly all actives have a fitted effect of over 50% in size
L3MBTL1 block = blocks human L3MBTL1. AlphaScreen L3MBTL1–H3K9me1 peptide binding. Potency, µM (doses to about 57.1 µM), inactives show at the highest dose activity, negative = inhibition, most hits filed as inhibitors. hit rate 0.66% among 230,000. AID 485360; note: % is set by controls: 0 for no effect and ±100 for the full control effect; nearly all actives have a fitted effect of over 60% in size
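Read-out is AlphaScreen signal from streptavidin donor and nickel chelate acceptor beads (10 ug/mL final each) bridging L3MBTL1 (50 nM) and biotinylated K9-monomethylated H3(1-15) peptide (75 nM), after 30 min compound exposure at room temperature.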
G9a inh = inhibitors of human histone lysine methyltransferase G9a. hit rate 8.8% among 350,000. Q96KQ7. G9a H3K9 monomethylation, AlphaScreen, 2 h. Potency, µM (doses to about 102 µM), for the others: at the highest dose activity, negative = inhibition, hits mostly inhibitors; note: % is set by controls: 0 for no effect and ±100 for the full control effect; nearly all actives have a fitted effect of over 75% in size
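Using a bead-based AlphaScreen, monomethylated H3K9 product from 2 h room-temperature reactions (G9a 20 nM, peptide 500 nM, SAM 20 uM) was detected with 0.5 ug/mL rabbit anti-H3K9me1 antibody.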
BAZ2B inh = blocks human BAZ2B | Q9UIF8 | AlphaScreen BAZ2B-H3K14Ac peptide displacement | Potency, µM (top dose mostly 114 µM), for the others: at the highest dose activity change, negative = inhibition, most hits filed as inhibitors | hit rate 4.4% among 360,000; note: % is set by controls: 0 for no effect and ±100 for the full control effect; nearly all actives have a fitted effect of over 60% in size
Target sequence (Q9UIF8 whole entry, looked up): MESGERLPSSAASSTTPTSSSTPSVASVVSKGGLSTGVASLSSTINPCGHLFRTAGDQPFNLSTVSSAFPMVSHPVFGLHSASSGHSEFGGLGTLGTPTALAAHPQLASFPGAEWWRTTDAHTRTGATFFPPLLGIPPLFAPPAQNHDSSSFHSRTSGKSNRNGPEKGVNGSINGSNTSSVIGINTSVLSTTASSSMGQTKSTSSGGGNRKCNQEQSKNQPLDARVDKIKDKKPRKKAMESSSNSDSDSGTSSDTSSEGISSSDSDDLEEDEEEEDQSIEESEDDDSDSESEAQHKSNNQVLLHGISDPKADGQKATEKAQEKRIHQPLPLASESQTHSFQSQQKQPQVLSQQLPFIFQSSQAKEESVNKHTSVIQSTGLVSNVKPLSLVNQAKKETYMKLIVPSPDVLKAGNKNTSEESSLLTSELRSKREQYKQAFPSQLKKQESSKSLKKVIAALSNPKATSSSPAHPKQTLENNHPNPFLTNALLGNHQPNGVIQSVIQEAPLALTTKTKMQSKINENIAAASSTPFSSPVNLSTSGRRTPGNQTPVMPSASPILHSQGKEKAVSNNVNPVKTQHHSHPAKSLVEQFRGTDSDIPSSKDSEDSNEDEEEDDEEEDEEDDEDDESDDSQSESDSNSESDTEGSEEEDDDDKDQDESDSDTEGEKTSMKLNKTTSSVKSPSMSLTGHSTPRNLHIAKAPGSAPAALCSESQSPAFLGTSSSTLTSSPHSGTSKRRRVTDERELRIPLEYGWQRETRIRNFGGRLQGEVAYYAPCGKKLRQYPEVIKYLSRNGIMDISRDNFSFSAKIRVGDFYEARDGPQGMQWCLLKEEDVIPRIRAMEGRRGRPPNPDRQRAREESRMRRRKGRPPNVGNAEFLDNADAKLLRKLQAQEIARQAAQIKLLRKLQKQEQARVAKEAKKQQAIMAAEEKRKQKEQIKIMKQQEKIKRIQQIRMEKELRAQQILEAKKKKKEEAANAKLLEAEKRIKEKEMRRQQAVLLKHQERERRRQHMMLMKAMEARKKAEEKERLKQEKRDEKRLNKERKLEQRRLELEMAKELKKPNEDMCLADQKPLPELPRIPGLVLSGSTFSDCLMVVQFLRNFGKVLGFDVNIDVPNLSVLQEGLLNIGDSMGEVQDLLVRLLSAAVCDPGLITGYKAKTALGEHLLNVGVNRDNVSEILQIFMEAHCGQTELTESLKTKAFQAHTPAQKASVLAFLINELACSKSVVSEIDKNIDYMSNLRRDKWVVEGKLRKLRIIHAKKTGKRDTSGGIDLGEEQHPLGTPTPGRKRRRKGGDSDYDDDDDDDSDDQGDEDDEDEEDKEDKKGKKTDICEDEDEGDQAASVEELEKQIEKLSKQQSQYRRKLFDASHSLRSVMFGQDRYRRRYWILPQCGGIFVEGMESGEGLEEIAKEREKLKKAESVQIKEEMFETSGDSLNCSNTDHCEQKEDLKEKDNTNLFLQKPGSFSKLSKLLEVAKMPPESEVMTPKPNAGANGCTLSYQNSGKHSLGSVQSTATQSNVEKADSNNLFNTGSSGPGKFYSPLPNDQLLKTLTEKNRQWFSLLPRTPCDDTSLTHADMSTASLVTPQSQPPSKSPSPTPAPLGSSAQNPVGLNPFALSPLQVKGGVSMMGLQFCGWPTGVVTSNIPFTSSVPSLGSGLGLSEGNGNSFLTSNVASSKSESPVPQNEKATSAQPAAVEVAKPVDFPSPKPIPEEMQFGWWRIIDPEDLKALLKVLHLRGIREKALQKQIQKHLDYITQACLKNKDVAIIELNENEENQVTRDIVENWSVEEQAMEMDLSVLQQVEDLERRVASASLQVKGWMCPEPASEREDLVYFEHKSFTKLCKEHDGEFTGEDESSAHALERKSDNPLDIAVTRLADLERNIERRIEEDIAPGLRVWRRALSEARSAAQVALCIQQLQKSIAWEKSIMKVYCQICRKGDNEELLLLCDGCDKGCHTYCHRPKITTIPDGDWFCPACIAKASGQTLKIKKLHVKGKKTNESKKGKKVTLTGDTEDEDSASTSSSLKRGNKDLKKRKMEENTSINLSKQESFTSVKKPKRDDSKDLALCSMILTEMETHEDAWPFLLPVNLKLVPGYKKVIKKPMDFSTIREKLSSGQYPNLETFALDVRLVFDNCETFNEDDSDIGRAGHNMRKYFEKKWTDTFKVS
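AlphaScreen displacement of biotin-H3(5-23)K14Ac peptide (50 nM final) from BAZ2B (50 nM final) in PBS pH 7.4, 0.01% Tween-20; complex preformed 30 min RT, then compounds (top 110 uM) 30 min RT, beads 20 min dark.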
HP1b binding inh = blocks HP1-beta chromodomain binding to methylated histone tails. Potency, µM (series often up to 114 µM), for the others: at the highest dose activity change, negative = inhibition, actives largely listed as inhibitors. hit rate 0.56% among 390,000. AlphaScreen HP1-beta / biotin-H3K9me3 peptide binding. P83916; note: nearly all actives have a fitted effect of over 70% in size
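Compound inhibition of the preformed complex between 50 nM HP1-beta and 50 nM biotinylated H3K9me3 peptide was read by AlphaScreen. Buffer was PBS pH 7.4 with 0.01% Tween-20. Incubations ran 30 min at room temperature, with 10 ug/mL donor/acceptor beads.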
Starred values were filed as active, the others as inactive; ? = inconclusive; . = no result given; ! = not confirmed by another sample; [ ] = dose if it differs, or a comment. An excerpt weighted towards active compounds, which were near 11% of everything screened. Calls come from the whole dose curve; as a rule, active = well fitted inhibition curve with a large enough effect; inconclusive = small, poorly fitted or top-dose-only effect; inactive = no such curve, though single readings can be large or run the other way. Potency is the fitted concentration of half-maximal effect.

SMILES	JMJD2A Tudor	L3MBTL1 block	G9a inh	BAZ2B inh	HP1b binding inh
C(=C\c1nc(-c2cccnc2)no1)/c1ccccc1	-4%	-4%	-10%	-3%	35%
CC(=O)N1CCN(c2ccc(NCc3ccc(-c4ccc(Br)cc4)o3)cc2)CC1	25µM*	-29%	.	.	-22%
CO/S(=N\S(=O)(=O)c1ccc(Cl)cc1)c1ccc([N+](=O)[O-])cc1 (centres undefined)	.	.	3.2µM*	.	.
NC1=NC2C(N=C(Br)N2[C@@H]2O[C@H]3COP(=O)(O)O[C@@H]3[C@@H]2O)C(=O)N1 (some centres undefined)	.	.	29%[59 µM]	.	.
S=c1[nH]nc(-c2cc(-c3ccco3)[nH]n2)n1-c1ccccc1	50µM*	1%	-20%[0.501 µM]	?	-1%
O=C(NCc1ccc(Cl)cc1)c1ccc(NC(=O)N2CC3CCCN3c3ccccc32)cc1 (centres undefined)	-23%	.	10µM*	-38%	3%
C[C@@H]1NC(=O)[C@H](CCC(=O)O)NC(=O)c2cc([N+](=O)[O-])cc(F)c2NCCC[C@@H](C(N)=O)NC1=O	-28%	3%	79µM*	-6%	14%
COc1ccc(S(=O)(=O)/N=C2\C=C(Nc3ccc(O)cc3)C(=O)c3ccccc32)cc1	5.6µM*	.	8.9µM*	8.9µM*	10µM*
COc1cc(/C=C2\SC(=O)N(CCN)C2=O)ccc1OS(=O)(=O)c1cc(C)ccc1C	28µM*	.	28µM*	?	?
Cc1cc(C)cc(N=C2SC(CC(=O)Nc3ccccc3)C(=O)N2CCN2CCOCC2)c1 (centres undefined)	?	-16%	50µM*	?	1%
CC(C)Cn1c(CN2CCN(c3cccc(Cl)c3)CC2)nc2c1c(=O)[nH]c(=O)n2C	?	.	-32%[59 µM]	-1%	46%
CS(=O)(=O)c1ccc(C(=O)Nc2ccc(N3CCCC3)cc2)c(Cl)c1	-17%	-20%	10µM*	-12%	-10%
O=C(Nc1ccc(C(=O)OCc2cc(=O)n3c4c(sc3n2)CCCC4)cc1)c1ccc(Cl)cc1	10%	.	-4%[12.7 µM]	-4%	28%
CN(C)CC[C@@H](c1ccc(Br)cc1)c1ccccn1	-7%	.	16µM*!	.	28%
Cc1ccc(CNC(=O)CCCN2C(=O)CCn3nc(-c4cccn4C)cc32)cc1	-28%	.	-9%[59 µM]	?	-5%[57 µM]
c1ccc(COC2CCCN(Cc3nc(-c4cnccn4)no3)C2)nc1 (centres undefined)	-13%	37%	.	-11%	31%
NC(=O)c1ccc(NC(=O)C2CCN(S(=O)(=O)Cc3ccccc3)CC2)cc1	-4%	.	?	0%	20%
Cc1oc2ccc(O)c(CN(C)Cc3ccccc3)c2c1C(=O)Nc1cccc(Cl)c1C	-10%	.	-1%[59 µM]	-5%	16%
C=CCn1cccc(/C=C/C(=O)c2ccc(C(C)(C)C)cc2)c1=S	32µM*	28µM*	?	11µM*	?
COc1ccccc1Nc1nc(-c2sc(NC(=O)c3cccc(Cl)c3)nc2C)cs1	.	-5%	32µM*	?	.
CCCc1[nH]nc2c1C(c1cc(OC)ccc1F)C(C#N)=C(N)O2 (centres undefined)	-7%	-1%	40µM*	?	11%
O=C(c1ccc(Cl)c(S(=O)(=O)N2CCCCC2)c1)N1CCN(c2ccccc2)CC1	-34%	.	-4%	-28%	-6%
CCN(CC(F)(F)C(F)F)S(=O)(=O)c1ccc(NC(=O)OC)cc1	20µM*	0%	53%[59 µM]	2%	?
Cc1ccc(N2CC(NC(=O)C3CC3)CC2=O)cc1C (centres undefined)	-12%	.	-5%[59 µM]	0%	-2%
CN(Cc1ccccc1)CC(O)COc1ccc(CNCc2nccn2C)cc1 (centres undefined)	-15%[11.4 µM]	-22%	.	56µM*	14%
SMILES	JMJD2A Tudor	L3MBTL1 block	G9a inh	BAZ2B inh	HP1b binding inh
C(=N\N=C\c1ccccn1)/c1ccccn1	?	.	2%	50µM*	59%
Cc1nn(C(=O)c2ccc(Cl)cc2)c(C)c1Sc1ccc(Cl)cc1	104%	.	131%[59 µM]	135%	163%
COc1cc(S(=O)(=O)NCCc2c(C)[nH]c3ccc(C)cc23)ccc1Br	50µM*	.	?	?	?
COCCn1c(=S)[nH]c2cc(C(=O)N3CCC(C(N)=O)(N4CCCCC4)CC3)ccc2c1=O	?	-3%	35µM*	-36%	44%
Oc1c(N=NC(=S)Nc2ccccc2F)c2ccccc2n1Cc1cccc(Cl)c1	?	.	?	11µM*	?
Cc1nc2ncnn2c(N2CCN(C(=O)Cc3cccs3)CC2)c1C	?	.	-25%[59 µM]	50µM*	-13%
CCOC(=O)C1CCCN(C(=O)Cn2ncn3c(cc4sc(CC)cc43)c2=O)C1 (centres undefined)	4%	.	-24%[59 µM]	4%	34%
O=C(NCCCCCCCN1CCCCCCC1)C(C1CCCCC1)C1CCCCC1	-17%	.	.	.	-4%
COc1cccc(C2C(C(=O)c3cccs3)=C(O)C(=O)N2c2cc(C)on2)c1 (centres undefined)	-4%	4%	?	?	30%
COc1ccc(NC(=O)c2ccccc2[N+](=O)[O-])cc1	-8%	4%	19%[59 µM]	3%	30%
Cc1c(C)n(C)c2ccc(C(=O)NCCCN3CCCCC3)cc12	?	.	?	-27%[57.1 µM]	-3%
CC(C)(C)c1ccc(C(=O)NC(=S)NCC2CCCO2)cc1 (centres undefined)	-15%	-6%	40µM*	-30%	18%
C=CCn1c(-c2csc3c2CCC(C)C3)n[nH]c1=S (centres undefined)	?	-4%	1.4µM*	-35%	6%
O=C(COC(=O)c1ccccc1Nc1ccc(SC(F)F)cc1)NCc1ccco1	-2%	1%	2%[59 µM]	8%	20%
COc1ccc(N(CC(=O)NCCc2ccccc2)S(=O)(=O)c2ccccc2)c(OC)c1	-15%	.	4%[59 µM]	-17%	29%
CCC(=O)Nc1ccc2nc(SCCOc3ccc(C)cc3OC)sc2c1	5%	.	5%[59 µM]	-23%	30%
c1ccc(NCc2ccccn2)cc1	-32%	-5%	4%	79µM*	17%
Cc1ccccc1OCC(=O)NCC(=O)OCC(=O)c1ccc(F)cc1	-23%[57.1 µM]	.	.	.	10%[57 µM]
C/C=C/Cn1c(SCc2ccc(C)cc2)nc2c1c(=O)[nH]c(=O)n2C	-20%	-1%	25µM*	-5%	-13%
O=c1nc(Nc2cccc(Cl)c2)oc2cc(Cl)oc(=O)c12	-22%	-9%	50µM*	?	33%
COc1ccccc1OCCNC(=O)CC(NC(C)=O)c1ccccc1 (centres undefined)	3%	.	79µM*	-25%	33%
Cc1cc(C)n2nc(C(=O)OCC(=O)c3cc(C)n(C)c3C)nc2n1	56µM*	?	45µM*	50µM*	-6%
CCCCCCCCc1nc(=S)[nH][nH]1	?	4%	0.89µM*	13%	?
CC(=O)N(C)c1ccc(N2CCOCC2)c2c1C(=O)c1ccccc1C2=O	-31%	.	.	.	?
COc1ccc(C2=NN(C(=O)CSc3ncccn3)C(c3ccc(OC)cc3)C2)cc1 (centres undefined)	-24%	-10%	-10%[59 µM]	?	18%
CC(C)C1C(=O)NC(=S)N1S(=O)(=O)c1ccc(C(C)(C)C)cc1 (centres undefined)	-12%	.	3.2µM*	-7%	-10%
O=C(/C=N/O)Nc1ccc2sc3ccccc3c2c1	-4%	.	.	-19%	27%
